Among the data in PubChem BioAssay AID2066 (NMMLSC, 2009) are GFP response vs DMSO values, retold here.

SMILES strings stand for the structures. About 50 (0.02%) of roughly 320,000 compounds were called active.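 Rule for the calls: active = GFP response relative to DMSO above a set limit, near screen average plus 3 SD (cut at about 150% in these data); inconclusive = fewer than 70 cells counted for the yeast strain; inactive = the rest.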 Only a selection was taken, and actives are over-represented in it overall.

A short description of this assay: modulators of AGP1-GFP expression in yeast TOR pathway, primary screen, cell-based, multiplex flow cytometry, S. cerevisiae, MLPCN library (AID 2066).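 Note: median GFP channel fluorescence of the gated AGP1 strain per well.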 To be noted: 3 h, at 10 µM, active compounds read high, GFP as percent of DMSO wells.
As for `CC(C)N1C(=O)N(c2ccccc2)C(C)(O)CC1(C)C` (centres undefined), the GFP response vs DMSO was 99.2% (inactive).

For the compound `CCCCn1nc(C(=O)N2CCc3ccccc32)c2ccccc2c1=O`, the GFP response vs DMSO is 98.5% (inactive).

Consider `CCc1ccc(NC(=O)C(=O)NNC(=O)c2cccs2)cc1`, for which the GFP response vs DMSO is 107% (inactive).

Take `COC(=O)c1cc(NC(=O)c2cc(C(C)(C)C)nn2Cc2cccc(C)c2)ccc1N1CCOCC1`: the GFP response vs DMSO is 97% (inactive).

In the case of `C#CCO[C@@H]1C[C@H](n2cnc3c(=O)[nH]c(NC(=O)C(C)C)nc32)O[C@@H]1CO`, the GFP response vs DMSO was 87.2% (inactive).

For `CCN(CC)CCCNC(=O)c1c(O)c2cc(F)cc3c2n(c1=O)C(C)CC3` (centres undefined), the GFP response vs DMSO is 88.3% (inactive).

For the compound `Cn1nnnc1SCC(=O)Nc1ccccc1C(=O)NC1CC1`, the GFP response vs DMSO is 102% (inactive).

`Cc1nn(Cc2ccccc2)c(C)c1C(=O)N1CCN(CC(=O)Nc2ccccc2Cl)CC1`: the GFP response vs DMSO was 99.8% (inactive).

With `Cc1ccc(S(=O)(=O)Nc2ccc3c(c2)C(=O)N([C@H](C)CO)C[C@@H](C)[C@@H](CN(C)C(=O)Nc2cccc4ccccc24)O3)cc1`, the GFP response vs DMSO is 96.4% (inactive).

On to `CC1(C)C(=O)C2(CCCCC2)C(=O)OC1c1cccs1` (centres undefined), for which the GFP response vs DMSO is 103% (inactive).

As for `O=C(c1cccc(F)c1)N1CCN(c2ccc([N+](=O)[O-])c3cccnc23)CC1`, the GFP response vs DMSO was 90.5% (inactive).

On to `Cc1ccc(S(=O)(=O)c2nnn3c2nc(N2CCN(c4ccccn4)CC2)c2ccccc23)cc1`, for which the GFP response vs DMSO is 97.1% (inactive).

On to `CCC1(C)Cc2c(sc3nnn(CC(=O)Nc4ccc(Cl)cc4)c(=O)c23)CO1` (centres undefined), for which the GFP response vs DMSO was 98% (inactive).

With `CCOc1ccc(S(=O)(=O)N2CCC(C(=O)NCC(=O)Nc3cccc(Cl)c3C)CC2)cc1`, the GFP response vs DMSO is 93.8% (inactive).

With `Nc1nc(NCc2ccccc2)n(-c2ccccc2)n1`, the GFP response vs DMSO is 99.9% (inactive).

Regarding `CC1=CC=CN2C1=NC(=O)CC2(C)C(=O)N(CC(=O)NC1CCCC1)c1ccccc1C` (centres undefined), the GFP response vs DMSO is 99.9% (inactive).

Turning to `CCC(C)n1c(-c2cc(OC)c(OC)c(OC)c2)nc2nc3ccccc3nc21` (centres undefined), the GFP response vs DMSO was 101% (inactive).

Regarding `Cn1cccc1C(=O)OCC(=O)c1ccc(Br)s1`, the GFP response vs DMSO was 100% (inactive).

On to `O=c1cc(Cl)c2ccccc2n1-c1ccccc1`, for which the GFP response vs DMSO was 103% (inactive).

For the compound `Cc1ccc(NC(=O)CSc2nn3c(=O)c(C)nnc3s2)cc1Cl`, the GFP response vs DMSO was 93.9% (inactive).

`O=C(O)C(F)(F)C(NCc1ccccc1)c1ccccc1` (centres undefined): the GFP response vs DMSO is 102% (inactive).

Take `CS(=O)(=O)Nc1ccccc1C(=O)OCC(=O)NC1CC1`: the GFP response vs DMSO was 106% (inactive).

Regarding `CC(=O)Nc1ccc(S(=O)(=O)NCC(=O)OCC(=O)c2ccc[nH]2)cc1`, the GFP response vs DMSO was 107% (inactive).

For `CCn1cc(C(=O)Nc2cc(C)ccc2C)c(=O)c2ccc(C)nc21`, the GFP response vs DMSO was 108% (inactive).

Regarding `Cc1cc(C)cc(OCC(=O)OCC(=O)NC2CCCC2)c1`, the GFP response vs DMSO is 87.5% (inactive).

As to `O=C(CCCOc1ccccc1)NNC(=O)c1ccc(Cl)cc1`, the GFP response vs DMSO is 109% (inactive).

In the case of `Cc1cc(C)nc(N2C(=O)CC(Cc3ccccc3)C2=O)n1` (centres undefined), the GFP response vs DMSO is 112% (inactive).

Take `O=C(Nc1ccc(F)cc1)C1CCCN(S(=O)(=O)c2ccc(-n3cnnn3)cc2)C1` (centres undefined): the GFP response vs DMSO is 102% (inactive).

`COc1ccc(NC2=CC(=S)NC(C)(C)C2)cc1`: the GFP response vs DMSO is 99.9% (inactive).

Consider `CC(C)Cc1nnc(NC(=O)CCNC(=O)c2ccccc2Cl)s1`, for which the GFP response vs DMSO is 105% (inactive).

Turning to `Cc1nn2cc(-c3ccc(Cl)cc3)cnc2c1Br`, the GFP response vs DMSO is 102% (inactive).

With `CN(C)S(=O)(=O)c1cc(C(=O)Nc2ccn(C)n2)c(Cl)cc1Cl`, the GFP response vs DMSO was 1300% [may fluoresce green] (active).

For the compound `O=C1c2ccccc2C(=O)N1CC1c2ccccc2CCN1S(=O)(=O)c1ccccc1` (centres undefined), the GFP response vs DMSO is 96.4% (inactive).

For `CC1=CC(C)(C)NC(=S)N1NC(=O)c1ccccc1Cl`, the GFP response vs DMSO is 109% (inactive).

For `O=C(O)CCCCOn1ccnc1`, the GFP response vs DMSO is 91.2% (inactive).

As to `Cc1cccc(Nc2nc3c(S(=O)(=O)c4ccccc4)nnn3c3ccccc23)c1C`, the GFP response vs DMSO is 224% [may fluoresce green] (active).

For `O=C(COC(=O)c1cc(S(=O)(=O)N2CCOCC2)ccc1F)NC1CC1`, the GFP response vs DMSO is 91.4% (inactive).

As to `Cc1oc(C(N)=O)cc1COc1ccc(C(N)=O)cc1`, the GFP response vs DMSO was 101% (inactive).

With `Cc1cc(C)c(NC(=S)N2CCCC2C(=O)O)c(C)c1` (centres undefined), the GFP response vs DMSO was 102% (inactive).

For `CCOc1ccc(N2C(=O)CSC2=NC#N)cc1`, the GFP response vs DMSO is 88.3% (inactive).

Regarding `COc1ccc(/C(C)=N/N2CCOCC2)c(O)c1`, the GFP response vs DMSO was 104% (inactive).

For the compound `COc1ccc(C(C)(C)C)cc1NC(=O)CCN1C(=O)C2CCCCC2C1=O` (centres undefined), the GFP response vs DMSO is 112% (inactive).

Regarding `O=C(OCC(=O)N1CCCCCC1)c1cnc(Cl)c(Cl)c1`, the GFP response vs DMSO was 97.1% (inactive).

Turning to `COC(c1ccccc1)(c1ccccc1)C(Oc1nc(C)cc(C)n1)C(=O)O` (centres undefined), the GFP response vs DMSO is 98.3% (inactive).

On to `Cn1nnnc1SCC(=O)Nc1cccc(S(=O)(=O)N2CCCCC2)c1`, for which the GFP response vs DMSO was 77.3% (inactive).

With `COc1cccc(NC(=O)C(Sc2nc3ccccc3c(=O)n2CC(C)C)c2ccccc2)c1` (centres undefined), the GFP response vs DMSO is 98.7% (inactive).

For the compound `C=CCC(C(=O)c1ccccc1)[N+](C)(C)CC=C` (centres undefined), the GFP response vs DMSO was 96.9% (inactive).

On to `Cc1nnc(CN(C)Cc2cn[nH]c2-c2ccc(-c3ccccc3)cc2)o1`, for which the GFP response vs DMSO was 108% (inactive).

For `O=C(CSc1cccc[n+]1[O-])NCCCc1ccccc1`, the GFP response vs DMSO is 101% (inactive).

As to `CCOc1ccc2oc(C(=O)N(CC)CC(=O)Nc3ccc(NC(C)=O)cc3)c(C)c2c1`, the GFP response vs DMSO is 103% (inactive).

For the compound `N#C/C=C/N1CCN(Cc2ccc3c(c2)OCO3)CC1`, the GFP response vs DMSO is 93% (inactive).

With `NC(=O)C1CC=CCC1C(=O)OCC(Cl)=C(Cl)Cl` (centres undefined), the GFP response vs DMSO is 105% (inactive).

As to `Cc1ccc(S(=O)(=O)NCC(=O)N(CC(=O)NCC2CCCO2)c2cccc(F)c2)cc1` (centres undefined), the GFP response vs DMSO is 114% (inactive).

With `COc1cc(NC(=O)CCNC(=O)Cn2ccc3ccccc3c2=O)cc(OC)c1OC`, the GFP response vs DMSO is 104% (inactive).
